Screens as filed in PubChem.
USP30 inh: inhibitors of human USP30 deubiquitinase. AID 1645860, 2021. purified USP30, Ub-rhodamine cleavage fluorescence. Ubiquitin carboxyl-terminal hydrolase 30 (Homo sapiens), Q70CQ3. 5.3% of 47,000 active. inhibition, % at 25 µM
OTUD3 block: inhibitors of human OTUD3 deubiquitinase | OTU domain-containing protein 3 (Homo sapiens), Q5T2D3 | 0.7% of 47,000 active | purified OTUD3, Ub-rhodamine fluorescence, 2 h | inhibition, % at 25 µM
USP28 inh: inhibitors of human USP28 deubiquitinase; AID 1645857, 2021; Ubiquitin carboxyl-terminal hydrolase 28 (Homo sapiens), Q96RU2; purified USP28, Ub-rhodamine cleavage fluorescence, 30 min; 3% of 47,000 active; inhibition, % at 25 µM
USP8 block: inhibitors of human USP8 deubiquitinase; 4.2% of 47,000 active; purified USP8, Ub-rhodamine cleavage fluorescence, 30 min; inhibition, % at 20 µM
USP17 block: inhibitors of human USP17 deubiquitinase. inhibition, % at 50 µM. 6.5% of 47,000 active. purified USP17, Ub-rhodamine cleavage fluorescence, 3 h
* marks the source's active call; other numbers are inactive results; i = inactive; . = no result shown. Hits are enriched below; roughly 13% of the tested compounds scored in any of these assays. Cut-off read from the data, not from the text of the source: active = inhibition above about 30%; inactive = the rest.

SMILES	USP30 inh	OTUD3 block	USP28 inh	USP8 block	USP17 block
O=C(OCc1ccc(F)cc1)c1cc(-c2cccnc2)nc2ccccc12	-24.4	1.2	4.0	4.4	-14.9
COc1ccc(-c2cc3nc([C@@H](C)NC(=O)c4ccc5c(c4)OCO5)nn3cn2)cc1	85.2*	21.4	63.7*	32.0*	19.2
CSc1cccc(NC(=O)C2C3C=CC4(O3)C2C(=O)N(Cc2ccc(C)cc2)C4C(=O)NC2CCCCC2)c1 (configuration not stated)	17.6	8.8	10.2	20.4	49.7*
COc1ccc(-n2nnc(C(=O)Nc3cccc(F)c3)c2C)cc1	27.0	13.0	17.8	0.2	48.1*
Cc1cccc(-n2nnc3c(=O)n(Cc4ccc([N+](=O)[O-])cc4)cnc32)c1	-4.9	0.0	-5.0	-7.9	.
CC(C)(C)c1cc(C(=O)N2CCC(c3cnccn3)CC2)n[nH]1	10.8	-0.5	-8.2	0.1	-6.3
CSCCC(NC(=O)COc1ccc(Cl)cc1)c1nc2ccccc2[nH]1 (configuration not stated)	-106.1	-21.5	-25.8	-11.1	.
CCCc1nc2sc3c(N(CC)CC)ncnc3c2c2c1CCC2	-8.6	1.2	52.3*	-2.5	-2.1
CN(Cc1ccccc1F)C(=O)c1ccc(-c2ccccc2F)o1	-0.4	5.6	18.4	-8.7	.
Cn1ncc(Cl)c1C(=O)Nc1ccc2nc(NC(=O)C3CCCCC3)sc2c1	12.2	7.5	7.7	58.2*	37.8*
Cc1cc(C)c(C#N)c(SCC(=O)Nc2c(C#N)cnn2-c2ccccc2)n1	.	-3.3	.	5.7	37.1*
COc1ccc2[nH]cc(S(=O)(=O)c3ccc(C)c(F)c3)c(=O)c2c1	42.6*	14.1	14.2	7.6	59.1*
Cc1c(C)n(-c2ccc(Br)cn2)c2ncn(Cc3ccccc3)c(=N)c12	-166.6	-40.9	-42.2	43.8*	-32.5
CCN1C(=O)COc2ccc(-c3noc(-c4ccc(C#N)cc4)n3)cc21	-3.6	-2.2	-6.4	5.3	-0.3
Nc1cccnc1Sc1ccccn1	-447.9	-91.5	-95.1	40.2*	-26.4
O=C(c1cccc(Cl)c1)N1CCN(c2cc(-c3cccnc3)[nH]n2)CC1	-22.0	-16.6	-7.7	-15.1	-19.0
O=C(Cn1c(=O)c2ccccc2c2ccccc21)Nc1ccc2c(c1)OCO2	82.4*	33.3*	31.5*	87.4*	52.5*
O=C(c1cccc(Cl)c1)N(Cc1ccccn1)c1nc2ccc(F)cc2s1	18.6	5.7	6.9	2.8	11.5
COc1ccccc1CN(C(=O)c1ccco1)C(C(=O)NC1CCCC1)c1ccc(Cl)cc1 (configuration not stated)	48.2*	9.3	9.7	3.6	13.0
CN1CCC(N(C(=O)c2ccccc2)C2CCN(CCc3ccccc3)CC2)CC1	4.8	9.3	9.6	19.1	8.9
O=C(Nc1ccc2c(c1)OCO2)c1[nH]nc2c1CCc1ccccc1-2	3.8	22.4	43.3*	84.8*	65.6*
Cc1cccc(Nc2cc(C)nc(C3CCCN(C(=O)CN)C3)n2)n1 (configuration not stated)	-0.5	2.4	5.4	2.1	1.5
CSc1nc(Cc2ccc(Cl)cc2)nc2ccccc12	-4.1	1.3	55.5*	6.9	2.3
CCOC(=O)c1[nH]c2c(c1Cc1ccccc1OC)C(=O)CC(C)(C)C2	.	0.1	.	2.1	36.5*
O=C(Nc1cccnc1)NC1CCCCC1	-16.5	-1.3	-0.4	-1.3	-12.6
Cc1cc(N2CC3(CCCCC3)OC2=O)nc(C2CCN(S(C)(=O)=O)CC2)n1	23.7	2.9	-28.2	31.2*	14.2
COc1ccc2c(CNCCC3=CCCCC3)c(C(=O)O)n(Cc3ccccc3F)c2c1	39.6*	10.6	23.2	18.1	29.0
COc1cc(OC)cc(C(=O)Nc2ccc3c(c2)Sc2ncccc2C(=O)N3C)c1	-65.9	-9.2	-17.5	-9.2	-17.1
